Measurements: PubChem BioAssay (EPA / NIEHS)
Results filed as inconclusive are left out. Activity calls are given as the source filed them. How the source made its calls: active means hit-call score of the fitted dose curve at least 0.9, where 1 is the maximum; inconclusive means response in the unintended direction; inactive means score below 0.9.

The molecules below were run on xenobiotic metabolism (CYP2C9), CYP2C9 (gene 1559) (assay: CLD_CYP2C9_6hr: CellzDirect (CLD) Gene Expression Assay for xenobiotic metabolism (CYP2C9) at 6 hours (AID 2283664)).
Description: CLD_6hr is a cell-based, multiplexed-readout assay that uses hepatocyte, a human liver primary cell, with measurements taken at 6 hours after chemical dosing in a 96-well plate.CLD_CYP2C9_6hr is one of 16 assay component(s) measured or calculated from the CLD_6hr assay. It is designed to make measurements of mRNA induction, a form of inducible reporter, as detected with chemiluminescence signals by Quantitative Nuclease Protection Assay (qNPA) technology.Data from the assay component CLD_CYP2C9_6hr was analyzed at the endpoint, CLD_CYP2C9_6hr, in the positive analysis fitting direction relative to DMSO as the negative control and baseline of activity. Using a type of inducible reporter, gain-of-signal activity can be used to understand changes in the reporter gene as they relate to the gene CYP2C9. Furthermore, this assay endpoint can be referred to as a primary readout. To generalize the intended target to other relatable targets, this assay endpoint is annotated to the cyp intended target family, where subfamily is xenobiotic metabolism.
Human hepatocyte cultures were treated daily for two consecutive days with fresh dosing solutions containing appropriate concentrations of the 320 ToxCast chemicals (chemical identities were blinded to CellzDirect and other ToxCast collaborators), vehicle control (0.2% DMSO), and positive control inducers as summarized in Table 1. Due to the large number of treatment groups and chemicals examined, the ToxCast chemicals were divided into two groups (spanning two independent cultures of hepatocytes from separate donor preparations (Hu778: ToxCast plates 1 and 2; Hu776: ToxCast plates 3 and 4). Each preparation of human hepatocyte cultures was treated with respective vehicle control, medium only control, set of six positive controls/reference chemicals for the five hepatic receptor pathways, and a subset of eight of the ToxCast chemicals (indoxacarb, pyrithiobac-sodium, norflurazon, cyhalofop-butyl, methomyl, thiram, acetochlor, and propiconazole). These replicate data, coupled with internal replicates designed within the blinded ToxCast chemical library, provided additional data to evaluate interindividual differences between hepatocyte preparations and their potential impact on chemical profiles.Cell morphology and integrity were evaluated using phase-contrast microscopy as an indicator of hepatocyte cell health (Tyson & Green, 1987). Cultures for each treatment group (i.e., media, vehicle [0.2% DMSO], positive control inducers [multiple concentrations], and the ToxCast chemicals [multiple concentrations]) were observed and cell morphology was assessed relative to vehicle control cultures at each harvest time point (0, 6, 24, or 48 h). […] Images were evaluated at the conclusion of the study to assess changes in cell integrity and account for the effects of chemical exposure on uncharacteristic changes in concentration-dependent gene expression profiles. The results from these determinations of apparent cytotoxicity were annotated (yes/no) alongside the corresponding qNPA data for reference.At the conclusion of each treatment period, hepatocyte cultures (96-well) were washed with 1 volume of HBSS, lysed by addition of 25 ul ArrayPlate lysis buffer (HTG, Tucson, AZ), and 70 ul/well of Denaturation Oil, denatured by incubation at 95C for 10 min, and frozen at approximately -70C until analysis by nuclease protection assay (qNPA) (Roberts et al., 2007). For qNPA analysis, cell lysates were thawed at 50C for approximately 30 min, qNPA probes were added, and samples were incubated at 95C for 10 min to begin the detection process by denaturing the target RNA, dissociating the duplexes and secondary structure hybridization. At the conclusion of the hybridization period, S1 nuclease reagent was added to each sample to digest all nonprotected nucleotides at 50C for 60-90 min. […]
`CCCOC(=O)NCCCN(C)C` was tested, and the outcome was “inactive”. With `CC(C)(c1ccc(O)cc1)c1ccc(O)cc1` the outcome was “inactive”. `CCCN(CCC)C(=O)SCC` was tested, and the outcome was “inactive”. With `CCOC(=O)COc1cc(-n2ncc(C(F)(F)F)c(C)c2=O)c(F)cc1Cl` the outcome was “inactive”. With `CC1(C)C(C=C(Cl)Cl)C1C(=O)OCc1cccc(Oc2ccccc2)c1` (stereo not drawn) the outcome was “inactive”. For `CCC(O)=C1C(=O)CC(C(=O)O)CC1=O` (stereo not drawn), the outcome was “inactive”. In the case of `CCCCOC(=O)[C@@H](C)Oc1ccc(Oc2ccc(C(F)(F)F)cn2)cc1`, the outcome is reported as “inactive”. For `C#CCOC(=O)[C@@H](C)Oc1ccc(Oc2ncc(Cl)cc2F)cc1`, the outcome was “inactive”. With `CCCCCOC(=O)COc1cc(N2C(=O)C3=C(CCCC3)C2=O)c(F)cc1Cl` the outcome was “inactive”. `COC(=O)c1ccccc1S(=O)(=O)NC(=O)Nc1nc(OC(F)F)cc(OC(F)F)n1` was tested, and the outcome was “inactive”. `CCOC(=O)C(C)Oc1ccc(Oc2cnc3cc(Cl)ccc3n2)cc1` (stereo not drawn) was tested, and the outcome was “inactive”. `COc1nc(C)nc(NC(=O)NS(=O)(=O)c2ccccc2OCCCl)n1` was tested, and the outcome was “inactive”. In the case of `COCCO`, the outcome is reported as “inactive”. `N#CSCSc1nc2ccccc2s1` was tested, and the AC50 was 36.1 µM (active). With `S=C(S)NCCNC(=S)S.[Mn+2].[S-]C([S-])=NCCN=C([S-])[S-].[Zn+2]` the outcome was “inactive”. `CC(C)(C)[C@@H](O)[C@@H](Cc1ccc(Cl)cc1)n1cncn1` was tested, and the outcome was “inactive”. For `CCCCC(CC)CN1C(=O)C2C3C=CC(C3)C2C1=O` (stereo not drawn), the outcome was “inactive”. For `COC(=O)CSc1cc(N=c2sc(=O)n3n2CCCC3)c(F)cc1Cl`, the outcome was “inactive”.
